# From the supplement of paper PMC6555819
# How the values were obtained:
# Test in all cases: PBM binding z-score (relative to random genomic background probes); higher = stronger binding; sequences stand for … in GC…GCGATTGACAGCGTAGAATGAAGG
# [1] = test system: RARb homodimer (NR concentration 270 nM)
# How it was run: (§1)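 Binding z-scores were set against random background probes. The data came from custom Agilent 4×180K protein-binding microarrays carrying double-stranded probes with 34-nt variable regions, incubated 1 h with ligand-free nuclear receptor dimers. Partner-specific antibodies detected binding, and scanned fluorescence was regression-normalized.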
# [2] = test system: RARg:RXRa (NR concentration 270 nM, RXRa partner concentration 90 nM)
# How it was run: as §1
# [3] = test system: RARg homodimer (NR concentration 270 nM)
# How it was run: as §1
# [4] = test system: RXRa DBDmut IVT, anti-RXR (DBD mutation: RXRa K156A/R161A, NR concentration 90 nM)
# How it was run: as §1
# [5] = test system: RXRa homodimer (NR concentration 180 nM)
# How it was run: as §1
# [6] = test system: THRa:RXRa (NR concentration 90 nM, RXRa partner concentration 90 nM)
# How it was run: as §1
# [7] = test system: THRa homodimer (NR concentration 90 nM)
# How it was run: as §1
# [8] = test system: VDR homodimer (NR concentration 270 nM)
# How it was run: as §1
Sequence,PBM binding z-score [1],PBM binding z-score [2],PBM binding z-score [3],PBM binding z-score [4],PBM binding z-score [5],PBM binding z-score [6],PBM binding z-score [7],PBM binding z-score [8]
CCTTATGGGTCACTGACAGGTTATAGCATTTGGA,3.37,5.28,3.89,1.05,4.43,2.59,0.464,0.502
GCTGCTAGGTCAACTGTTGGTCAGCTAAAGCTCG,3.66,5.23,5.32,1.66,3.12,2.84,0.983,-0.34
TCTATTAGTTGATTTGGGCAACCGAAACAGCGGA,-0.204,0.225,0.0812,1.3,0.406,-0.0733,0.427,0.414
CAAACTAGGTCAATGGTCAAAGTCGAGCCAACCA,3.34,3.81,4.56,1.51,2.95,2.56,0.976,0.812
TCATATAGGTAATACAGGTGCAAGTCGGCATCTA,0.266,0.587,0.617,1.65,0.938,1.16,-0.0511,1.03
GCGACAGGGGCAAAGCAGGTTACCATAAGGTTGG,1.21,1.06,0.918,0.664,1.06,3.83,0.135,0.281
ATATCTAGGTTATCGGGTCATTCAGTTTGCGCAT,3.52,3.54,2.81,1.81,3.51,3.67,3.5,4.19
